28 compounds from PubChem BioAssay (NCATS) can be followed below.

Molecules are shown by their SMILES. Results filed as inconclusive are left out. Where a call stands in place of a potency, no number is given. The source made the active and inactive calls. The call rests on the fitted dose curve; in most records, active means well fitted inhibition curve with a large enough effect; inconclusive means small, poorly fitted or top-dose-only effect; inactive means flat fitted curve, though single readings scatter.
Potency means the concentration at half of the fitted maximal effect.

The first assay relates to CP305. The experiment in a line: qHTS profiling for inhibitors of Plasmodium falciparum proliferation (AID 504749). Further: nearly all actives have a fitted effect of over 60% in size. The conditions noted are these: P. falciparum in erythrocytes, SYBR Green DNA, 72 h; series mostly up to 28.7 µM. An outline of the steps:
(§1)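 P. falciparum-infected erythrocytes (0.3% parasitemia, 2.5% hematocrit) incubated with compound 72 h at 37 C, 5% CO2. Parasite DNA detected by SYBR Green after lysis, overnight at room temperature; normalised to 0.29 uM artemisinin and DMSO.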
As for `O=C(CCCN1CCC(n2c(=O)[nH]c3ccccc32)CC1)c1ccc(F)cc1`, the Potency is 5.1 µM (active). The same measure, in the same setting: the value for `Cc1c(Cl)c(=O)oc2cc(OP(=O)(OCCCl)OCCCl)ccc12` was 6.75 µM (active); that for `CN1C(=O)CN=C(c2ccccc2)c2cc([N+](=O)[O-])ccc21` was “inactive”. On the same count and under the same terms, the same measure for `CCCCCCCCC(=O)NCc1ccc(O)c(OC)c1`: “inactive”; for `c1cc2c(c(N3CCNCC3)c1)OCCO2`: “inactive”; for `CC(Cc1ccccc1)NCc1ccccc1Cl` (configuration not stated): “inactive”. Same read-out and setting: the same measure for `Clc1ccc(CO/N=C(\Cn2ccnc2)c2ccc(Cl)cc2Cl)c(Cl)c1`: 13.5 µM (active); for `C[C@]12Cc3nonc3C[C@@H]1CC[C@@H]1[C@@H]2CC[C@@]2(C)[C@H]1CC[C@]2(C)O`: “inactive”; for `ClC1=C(Cl)C2(Cl)C(CBr)CC1(Cl)C2(Cl)Cl` (configuration not stated): “inactive”. `CN1C[C@@H](NS(=O)(=O)N(C)C)C[C@@H]2c3cccc4c3c(cn4C)C[C@H]21`: the Potency result is “inactive”. Same read-out and setting: the value for `O=C(NC(=O)c1c(F)cccc1F)Nc1cc(Cl)c(OC(F)(F)C(F)C(F)(F)F)cc1Cl` (configuration not stated) was “inactive”. On the same count and under the same terms, the value for `CNC(=O)Oc1cccc2ccccc12` was “inactive”; that for `N#Cc1nn(-c2c(Cl)cc(C(F)(F)F)cc2Cl)c(N)c1S(=O)C(F)(F)F` (configuration not stated) was 7.57 µM (active); that for `COC(=O)C1=CCCN(C)C1` was “inactive”. With `COCC(=O)N(c1c(C)cccc1C)C(C)C(=O)OC` (configuration not stated), the Potency result was “inactive”. The same measure, in the same setting: the value for `COc1ccc(C(=O)N2CCCC2=O)cc1` was “inactive”; that for `Oc1c(Br)cc(Br)cc1Br` was “inactive”; that for `CC(C)(O)C(Cl)(Cl)Cl` was 6.01 µM (active).

Consider `OC(O)C(Cl)(Cl)Cl`, for which the Potency entry was “inactive”. The same measure, in the same setting: the same measure for `C[N+](C)(C)CCOC(=O)C(O)(c1ccccc1)c1ccccc1`: “inactive”.

The next assay relates to CP315. Described as above. The conditions noted are these: P. falciparum in erythrocytes, SYBR Green DNA, 72 h; series mostly up to 28.7 µM. An outline of the steps:
as §1
In the case of `Oc1ccc2[nH]cc(CCCCN3CC=C(c4ccccc4)CC3)c2c1`, the Potency is 16.9 µM (active).

Consider `CC[C@]1(O)CC[C@H]2[C@@H]3CCC4=CCCC[C@@H]4[C@H]3CC[C@@]21C`, for which the Potency result is “inactive”. The same measure, in the same setting: the same measure for `CN1C(=O)CN=C(c2ccccc2)c2cc([N+](=O)[O-])ccc21`: “inactive”; for `CCCCCCCCC(=O)NCc1ccc(O)c(OC)c1`: “inactive”; for `c1cc2c(c(N3CCNCC3)c1)OCCO2`: “inactive”. Still for that read-out and setting: the same measure for `C=CCOC(Cn1ccnc1)c1ccc(Cl)cc1Cl` (configuration not stated): 16.9 µM (active); for `CC(Cc1ccccc1)NCc1ccccc1Cl` (configuration not stated): “inactive”. Same read-out and setting: the value for `Nc1ccc(N)cc1` was “inactive”; that for `C[C@]12Cc3nonc3C[C@@H]1CC[C@@H]1[C@@H]2CC[C@@]2(C)[C@H]1CC[C@]2(C)O` was “inactive”; that for `ClC1=C(Cl)C2(Cl)C(CBr)CC1(Cl)C2(Cl)Cl` (configuration not stated) was “inactive”. As to `CN1C[C@@H](NS(=O)(=O)N(C)C)C[C@@H]2c3cccc4c3c(cn4C)C[C@H]21`, the Potency entry is “inactive”. Same read-out and setting: the same measure for `O=C(NC(=O)c1c(F)cccc1F)Nc1cc(Cl)c(OC(F)(F)C(F)C(F)(F)F)cc1Cl` (configuration not stated): “inactive”; for `CCN(CC)CCOC(=O)C(C)(c1ccccc1)c1ccccc1`: “inactive”; for `COC(=O)C1=CCCN(C)C1`: “inactive”. `COCC(=O)N(c1c(C)cccc1C)C(C)C(=O)OC` (configuration not stated): the Potency result is “inactive”. On the same count and under the same terms, the same measure for `COc1ccc(C(=O)N2CCCC2=O)cc1`: “inactive”. Regarding `Oc1c(Br)cc(Br)cc1Br`, the Potency entry is “inactive”. Still for that read-out and setting: the value for `CN1CCc2cc(Cl)c(O)cc2[C@H]2c3ccccc3CC[C@@H]21` was “inactive”. Still for that read-out and setting: the value for `C#C[C@]1(O)CC[C@H]2[C@@H]3CCC4=CC(=O)CCC4=C3C=C[C@@]21CC` was “inactive”; that for `OC(O)C(Cl)(Cl)Cl` was “inactive”. Regarding `C[N+](C)(C)CCOC(=O)C(O)(c1ccccc1)c1ccccc1`, the Potency result was “inactive”. The same measure, in the same setting: the same measure for `O=C1NCN(c2ccccc2)C12CCN(CCCOc1ccc(F)cc1)CC2`: “inactive”.
